MBNL1 CUG block – MBNL1-poly(CUG) RNA binding inhibition | Q9NR56 | TR-FRET MBNL1-His/biotin-(CUG)12 binding, 665/545 ratio | Potency, µM (doses to about 57.5 µM), inactives show at the top dose activity change, negative = inhibition, hits mostly inhibitors | hit rate 0.036% among 280,000 | AID 2675; active means well fitted inhibition curve with a large enough effect in the signal ratio, with a control signal flat, not every such curve was filed as active; inconclusive means small, poorly fitted or top-dose-only effect, or effect the other way, or a change in a side signal; inactive means no such curve, though single readings can be large or run the other way; the % refers to the signal ratio; further: potency means the concentration at half of the fitted maximal effect; on the % scale 0 is the no-effect control and ±100 the full control effect
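Compound titration spanned 92 nM–58 uM against the MBNL1-His/biotin-(CUG)12 complex. After 60 min at room temperature with 5 nM streptavidin-XL665 and 0.055 ng/ul terbium anti-His, ratiometric 665/545 nm emission (Ex 340 nm) normalized to controls.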
a7 integrin act – activators of alpha7 integrin expression for muscular dystrophy | hit rate 0.064% among 350,000 | Potency, µM (highest dose often 38.3 µM), without a hit: top-dose activation, hits mostly activators | alpha7betagal myoblasts, beta-gal FDG fluorescence, 48 h;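 further: potency means the concentration at half of the fitted maximal effect; 100% = response of the positive control SU9516; nearly all actives have a fitted effect of over 60% in size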
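Alpha7betagal+/- myoblasts (passage 13) were plated 16-24 hr, then exposed to compounds (1:260 dilution of DMSO stock) for 48 hours at 37C. After MPER lysis, β-galactosidase reporter activity was read as FDG fluorescence (ex 480/em 540) after 30 minutes.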
DRD3 agonist – activates the human D3 dopamine receptor | D3R DiscoveRx beta-arrestin cells, luminescence, 90 min | max activation, % | hit rate 0.58% among 410,000 | AID 652048; in the data active means max activation above about 30%; further: 0% is about no effect
Target sequence (P35462 whole entry, looked up): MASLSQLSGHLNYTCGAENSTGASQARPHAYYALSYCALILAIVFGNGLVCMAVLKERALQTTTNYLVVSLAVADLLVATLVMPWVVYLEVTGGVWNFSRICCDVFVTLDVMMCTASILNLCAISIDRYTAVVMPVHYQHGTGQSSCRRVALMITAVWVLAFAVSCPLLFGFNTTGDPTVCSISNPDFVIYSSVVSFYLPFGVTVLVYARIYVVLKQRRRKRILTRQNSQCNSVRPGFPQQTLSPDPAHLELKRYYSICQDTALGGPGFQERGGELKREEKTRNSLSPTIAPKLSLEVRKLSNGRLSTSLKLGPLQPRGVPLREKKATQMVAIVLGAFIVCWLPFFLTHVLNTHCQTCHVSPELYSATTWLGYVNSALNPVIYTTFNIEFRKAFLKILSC
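Agonist-mode cell screen: cells plated at 1500/well and incubated overnight at 37 °C, then exposed to library compounds for 90 min at 37 °C. Detection reagent was added for 30–60 min at room temperature, and luminescence was read.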
PTHR1 agonist – PTHR1 (human) receptor agonism; AID 743266; Potency, µM (top dose mostly 115 µM), inactives show at the top dose activation, hits mostly activators; HEK293 GP2 PTHR1 cells, GloSensor cAMP luminescence, 1 h; hit rate 0.075% among 410,000; further: potency means the concentration at half of the fitted maximal effect; nearly all actives have a fitted effect of over 55% in size
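HEK-293-derived GP2 cells expressing PTHR1 and a GloSensor cAMP reporter, 3,000/well, plated overnight, given luciferin plus IBMX (each 0.5 mM as added) for 1 h at 37 °C, then compound for 1 h at 37 °C. Luminescence was read after 15 min at room temperature.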
CBFb RUNX1 block – inhibitors of human CBF-beta and RUNX1 interaction | Potency, µM (top dose mostly 59.8 µM), without a hit: top-dose activity, negative = inhibition, actives largely listed as inhibitors | AID 1477 | AlphaScreen CBFb-His/RUNX1-biotin binding, biochemical | 230,000 tested, under 10 active; further: % of control where 0% means no effect
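Room-temperature protein-protein interaction test with 30 nM each of His-tagged CBF-beta and biotinylated RUNX1, 15 min with compound, then 90 min with nickel plus streptavidin beads. Signal read in AlphaScreen mode.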
DRD3 antagonist – blocks the human D3 dopamine receptor; P35462; D3R cells, DiscoveRx beta-arrestin luminescence, antagonist mode; hits give low values; max response, negative = inhibition, %; hit rate 2.5% among 360,000; AID 652054; in the data active means max response below about -50%; inconclusive means no clear call, values can overlap the other calls; further: on the % scale 0 is the no-effect control and ±100 the full control effect
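Cells expressing the human receptor were seeded at 1500 cells/well, incubated overnight at 37 degrees C in 5% CO2, then exposed to library compounds with dopamine controls for 90 minutes at 37 degrees C before luminescent detection.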
* = called active by the depositor; i = inactive; ? = inconclusive; . = no result given; [ ] = another dose, or the depositor's remark. Shown are actives, neighbours in structure and some others; about 2.8% of the full set was active somewhere. Unless noted, the call rests on the fitted dose curve; in most records, active means well fitted curve in the direction sought with a large enough effect; inconclusive means small, poorly fitted or top-dose-only effect, or another doubt; inactive means no such curve, though single readings can be large; an effect the other way counts as inactive or inconclusive.

SMILES	MBNL1 CUG block	a7 integrin act	DRD3 agonist	PTHR1 agonist	CBFb RUNX1 block	DRD3 antagonist
Cc1ccc(NC(=O)Nc2nnc(N3CCCCC3)s2)c(C)c1	.	.	-4	-9%	.	.
C/C=C/c1ccc(OCCCCOc2c(OC)cccc2OC)c(OC)c1	.	-27%	-7	-5%	21%	12
COc1ccc(CN2CCC(Cc3ccccc3)CC2)cc1OC	-22%	-53%	-18	i	.	?
Cc1nc2ccc(NS(=O)(=O)c3cccc([N+](=O)[O-])c3)cc2s1	.	-18%	36*	-24%	.	20
Cc1c(Cl)c(-c2n[nH]c(=S)n2-c2ccc(F)cc2)nn1C	7%	22%	-4	i	2%	-66*
NC(=O)c1c(NC(=O)c2ccc([N+](=O)[O-])o2)sc2c1CCCC2	?	?	-5	-52%	.	-50*
CC1CN(CCCOc2ccc([N+](=O)[O-])cc2)CC(C)O1 (stereo not drawn)	?	6%	-7	i	-2%	-15
COc1cccc(C(C)(O)c2nc(-c3ccoc3)cs2)c1 (stereo not drawn)	.	.	-9	-19%	.	-95*
CC(CCN1CCN(c2ccccc2)CC1)c1ccccc1 (stereo not drawn)	-5%	7%	-13	8%	.	-102*
N#Cc1c(N)nc(SCC(=O)NC2CCCCC2)c(C#N)c1-c1ccc(Cl)cc1	4%	19%	46*	i	3%	-12
OC(CC#CCN1CCCCC1)(c1ccccc1)c1ccccc1	-1%	-4%	-36	-38%	.	-52*
C=CCn1c(N)c(C(=O)OCC)sc1=S	?	29%	4	i	-1%	9
CC(=C(CCOC(=O)C(C)C)SSC(CCOC(=O)C(C)C)=C(C)N(C=O)Cc1cnc(C)nc1N)N(C=O)Cc1cnc(C)nc1N	.	.	-5	.	.	.
COc1ccc(C2=CC(=O)CC(c3ccc(OC)cc3)C2)cc1 (stereo not drawn)	?	0%	-12	i	4%	-10
COc1ccc2nc3n(c(=O)c2c1)-c1ccc(Cl)cc1C(=O)NC3Cc1ccc(O)cc1 (stereo not drawn)	.	0%	44*	-22%	.	4
O=C(CN1C(=O)COc2ccccc21)NCCCN1CCOCC1	-5%	11%	2	i	.	-6
CCOc1ccc(C(=O)NCCN2CCCC2)cc1	-14%	7%	-10	i	2%	-58*
O=C(NCCO)c1ccc(Oc2ccc(C(F)(F)F)cc2[N+](=O)[O-])cc1	19%	33%	24	-11%	-3%	4
Cn1c(=O)cc(SCC(=O)NCCN2CCN(c3ccccc3F)CC2)c2cc(Cl)ccc21	16%	-24%	-4	0%	1%	-63*
CCCCCCc1cc2cc(C(=O)Nc3ccccc3)c(=O)oc2cc1O	.	-4%	51*	-27%	-6%	51
COc1ccccc1Nc1nc(N)nc(CN2CCN(c3ccccc3)CC2)n1	-1%	-4%[7.66 µM]	3	i	-15%	?
Cc1ccc(S(=O)(=O)Nc2ccc3c(c2)nc(CCN2CCN(c4ccccn4)CC2)n3C)cc1	-21%	-17%	0	-11%	.	-61*
CC12CCC(C(=O)C1)C1(C)CCCC(=O)C21 (stereo not drawn)	.	4%	4	-18%	.	5
CCCCOC(=O)C1C2C=C[C@]3(CN(CCCOC)C(=O)[C@H]13)O2 (stereo partly drawn)	-6%	14%	-3	i	21%	-51*
CCOC(=O)N1CCN(S(=O)(=O)c2ccc(C(=O)Nc3nnc(C)o3)cc2)CC1	5%	3%	-17	-8%	-17%	-51*
Oc1ccc(CN2CCc3ccccc3C2)c2cccnc12	10%	-62%	-13	-32%	?	-114*
CCNC(=S)NNC(=O)c1csc2ccccc12	-10%	14%	-17	i	-2%	-26
Oc1ccc(C=NNc2ccccn2)c(O)c1	.	-3%	1	-21%	.	-61*

Screens from PubChem.
